Measurements reported in PubChem BioAssay.
Calls of active or inactive are those of the source. Unless noted, the rule behind the calls is not given here.

Experiments:
[1] = tested on: XIP peptide (Xip251-270) binding; test: XIP fragment 251-270 binding compounds – biochemical, small-molecule microarray, fluorescence 635/667 nm, 0.1 µg/mL protein, primary screen (AID 1182); settings: fluorescent protein binding, 635 nm, higher = more signal, called active from +8 up or from −8 down
XIP peptide (Xip251-270) = test: compounds binding XIP fragment 251-270 – biochemical, small-molecule microarray, fluorescence 635/667 nm, 0.5 µg/mL protein, primary screen (AID 1183); settings: fluorescence 635 nm, higher = more signal
[2] = blood-stage malaria parasite viability loss – strain 3D7, DAPI fluorescence, 100 nL, primary screen (AID 1184);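 note: parasites grown inside human red blood cells in medium with human serum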; settings: P. falciparum 3D7 growth, 3 d, higher = more signal
[3] = biological target: Homeobox protein Hox-A13 (Mus musculus) (UniProt Q62424); test: disruptors of Hoxa13 oligonucleotide interaction – biochemical, fluorescence polarization, labeled oligonucleotide, primary screen (AID 1185); settings: Hoxa13:DNA binding, 15 min, higher = more signal, called active from +8 up or from −8 down
Homeobox protein Hox-A13 (Mus musculus), sequence (Q62424 whole entry, looked up): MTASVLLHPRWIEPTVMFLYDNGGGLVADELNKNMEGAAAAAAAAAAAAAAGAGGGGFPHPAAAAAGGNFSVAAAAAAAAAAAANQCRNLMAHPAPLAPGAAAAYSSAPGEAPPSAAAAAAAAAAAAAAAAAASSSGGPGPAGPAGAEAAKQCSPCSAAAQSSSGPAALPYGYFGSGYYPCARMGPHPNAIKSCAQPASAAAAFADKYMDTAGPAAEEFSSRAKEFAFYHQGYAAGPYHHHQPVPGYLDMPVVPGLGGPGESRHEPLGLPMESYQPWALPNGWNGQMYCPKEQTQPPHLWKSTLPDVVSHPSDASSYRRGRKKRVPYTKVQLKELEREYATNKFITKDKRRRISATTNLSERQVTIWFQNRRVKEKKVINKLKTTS

[4] = blockers of DNA damage checkpoint Chk1 activation – imaging, HeLa, hydroxyurea, phospho-Chk1 antibody, percent positive cells, primary screen (AID 1186); settings: hydroxyurea-induced phospho-Chk1 immunofluorescence imaging, higher = more signal
[5] = blockers of DNA damage checkpoint Chk1 activation – imaging, HeLa, hydroxyurea, phospho-Chk1 nuclear intensity, primary screen (AID 1187); settings: hydroxyurea-induced phospho-Chk1 immunofluorescence imaging, higher = more signal

Structure (SMILES)	composite z-score [1]	composite z-score (XIP peptide (Xip251-270))	z-score [2]	z-score [3]	z-score [4]	z-score [5]
CCOC(=O)C=Cc1cc([N+](=O)[O-])ccc1O	-0.0238 (inactive)	-0.466	-1.14	0.98 (inactive)	-0.818 (inactive)	-1.46 (inactive)
CN1C(=O)C2C=CC(C(O)C3CCCCC3)N(Nc3ccc([N+](=O)[O-])cc3[N+](=O)[O-])C2C1=O (stereo unspecified)	0.514 (inactive)	0.487	0.501	-2.4 (inactive)	0.168 (inactive)	0.377 (inactive)
CN(C)C(=O)[C@@]1(Cc2ccccc2)N=C(c2ccc(OCCCO)cc2)O[C@H]1c1ccccc1N=[N+]=[N-]	-0.111 (inactive)	0.651	-1.93	-4.88 (inactive)	-0.524 (inactive)	-0.793 (inactive)
COc1ccc(CCN2C(=O)[C@@]3(c4ccc([N+](=O)[O-])cc4)CC(=O)N(C4CCCCC4)[C@@H]3c3ccc(CO)cc32)cc1	1.23 (inactive)	0.311	0.706	-0.544 (inactive)	0.135 (inactive)	-0.0588 (inactive)
COCCOC(=O)N1C(=O)[C@@]2(c3cc(C#CCCO)ccc31)[C@H](c1ccc(OCCO)cc1)N1[C@H](c3ccccc3)[C@H](c3ccccc3)OC(=O)[C@H]1[C@@H]2C(=O)N1CCN(c2ncccn2)CC1	-0.112 (inactive)	0.676	-1.98	0.671 (inactive)	0.159 (inactive)	-0.0774 (inactive)
CCCC[C@@H]1C[C@H]1[C@@H](NC(=O)c1ccco1)c1ccc(Cl)cc1	0.593 (inactive)	-0.111	-0.727	-3.18 (inactive)	-0.522 (inactive)	-0.995 (inactive)
CC(C)(C)OC(=O)CC[C@]1(C(=O)NCC(O)CO)COC(c2ccc(OCCCO)cc2)=N1 (stereo partly specified)	0.273 (inactive)	0.151	-0.104	-3.95 (inactive)	0.505 (inactive)	0.437 (inactive)
CCCC[C@H]1OB(O)C[C@H]2C1=C(COc1ccccc1)C[C@H]1C(=O)N(C)C(=O)[C@H]12	-0.146 (inactive)	-0.544	1.68	-4.62 (inactive)	-0.267 (inactive)	0.201 (inactive)
COc1ccc([Si](C)(C)[C@H]2[C@H](CC(=O)N3CCC[C@H]3CO)O[C@@]3(C(=O)N(Cc4cccc(N5C(=O)c6cccc7cccc5c67)c4)c4ccccc43)[C@@H]2C)cc1	0.397 (inactive)	0.674	-1.72	-3.25 (inactive)	-0.0887 (inactive)	-0.429 (inactive)
COCC(=C=CC[C@@H](O)c1ccccc1OCCO)C[C@@H](O)c1cc(Cl)cc(Cl)c1O	0.589 (inactive)	0.682	-1.84	-3.71 (inactive)	0.161 (inactive)	0.377 (inactive)
COc1ccc(C(=O)O[C@H]2CC[C@]3(C)C4=C(CCC3C2(C)C)[C@]2(C)CC[C@H]([C@H](C)CCCC(C)C)[C@@]2(C)CC4)cc1 (stereo partly specified)	-0.674 (inactive)	0.0738	0.148	-1.08 (inactive)	-0.975 (inactive)	-1.15 (inactive)
CN1C(=O)C2C=CC(C(O)c3ccccc3)N(Nc3ccccc3)C2C1=O (stereo unspecified)	0.599 (inactive)	0.357	-0.206	-2.83 (inactive)	0.861 (inactive)	0.163 (inactive)
COC(=O)[C@@]1(Cc2ccc(OC)cc2)[C@H]2c3cc(C(=O)N(C)C)n(Cc4cccc5ccccc45)c3C[C@H]2CN1C(=O)c1ccccc1	0.237 (inactive)	0.822	-1.61	-4.2 (inactive)	0.0329 (inactive)	-0.19 (inactive)
[N-]=[N+]=Nc1ccccc1C[C@]1(C(N)=O)N=C(c2ccc(OCCCO)cc2)O[C@H]1c1ccccc1	-0.254 (inactive)	0.537	-0.98	-7.09 (inactive)	0.0195 (inactive)	-0.54 (inactive)
COCCCNC(=O)[C@@]1(Cc2ccccc2N=[N+]=[N-])N=C(c2ccc(OCCCO)cc2)O[C@H]1c1ccccc1N=[N+]=[N-]	0.0041 (inactive)	0.771	-2.43	-2.81 (inactive)	-0.559 (inactive)	-0.225 (inactive)
C[N+](C)(C)CCCC[C@@H]1NC(=O)[C@@H]2C[C@H](C(=O)NCCCCCN)[C@H](c3cccc(OCCO)c3)N2C1=O	-0.442 (inactive)	0.572	0.137	-3.6 (inactive)	-0.86 (inactive)	-0.231 (inactive)
COCCOC(=O)N1C(=O)[C@@]2(c3cc(C#CCNC(N)=O)ccc31)[C@H](C(=O)NC[C@H](O)c1ccccc1)[C@H]1C(=O)O[C@H](c3ccccc3)[C@H](c3ccccc3)N1[C@@H]2c1ccccc1OCCO	0.0808 (inactive)	0.689	-0.411	-1.65 (inactive)	0.0441 (inactive)	0.0861 (inactive)
CCOC(=O)C[C@H]1[C@H](OC(=O)Cc2ccc3c(c2)OCO3)[C@@H](NC(=O)c2ccc(-c3ccccc3)cc2)c2cc(OCCCO)ccc2N1C(=O)c1ccc2ccccc2n1	-0.458 (inactive)	0.447	-2.38	-1.61 (inactive)	0.455 (inactive)	0.46 (inactive)
CN1C2C=C(CCCO)C(C3C(=O)N(C(N)=O)C(=O)C32)C1c1ccc(CN2CCCC2)cc1 (stereo unspecified)	0.276 (inactive)	0.297	0.446	-5.26 (inactive)	0.0965 (inactive)	-0.0741 (inactive)
CC(C)(C)OC(=O)CC[C@@]1(C(=O)NCCN2CCOCC2)N=C(c2ccc(OCCCO)cc2)O[C@@H]1c1ccccc1N=[N+]=[N-]	0.171 (inactive)	0.401	-1.85	-3.61 (inactive)	0.17 (inactive)	0.297 (inactive)
CC(C)c1ccc(NN2C(C(O)c3cc(C(F)(F)F)cc(C(F)(F)F)c3)C=CC3C(=O)N(c4ccccc4)C(=O)C32)cc1 (stereo unspecified)	0.544 (inactive)	0.641	-0.764	-3.49 (inactive)	0.652 (inactive)	0.417 (inactive)
